The first assay addresses ANG. The assay is described as follows: pooled miR-30 sensor sort-seq; sequence = guide strand. Conditions: shRNA.
Take AATGTGTTGATGTCTTTGCAGG: the sensor-assay potency score (higher = more potent) was -1.22.
In turn, TTGATGCTGCGCTTGTTGCCAT yielded a sensor-assay potency score (higher = more potent) of -0.23.
The same measure, in the same setting: for TTTGGCATCATAGTGCTGGGTC the value was 0.651; for TTGCCATGAATAAATGTGTTGA, -0.499; for TAGCTTGCAAGTGGTGACCTGG, -0.539.
Same read-out and setting: for TTTCACAGTATCTGTCATCCCG the value was 0.634; for TGTGTACCTGGAGTTATCCTGA, 0.329.
The same measure, in the same setting: for TAGGTTTTCTCTGTGAGGGTTT the value was 0.619.
As to TTGTTGCCATGAATAAATGTGT, the sensor-assay potency score (higher = more potent) is -0.656.
On the same count and under the same terms, for TCACAGATGGCCTTGATGCTGC the value was -0.333.
Still for that read-out and setting: for TTCACAGTATCTGTCATCCCGG the value was -0.736.

In the next assay the target is ANK1. Described as above. Conditions: shRNA.
The sequence TTGCAGGTATGAGACAATCGAG returned a sensor-assay potency score (higher = more potent) of -1.
Sequence TGGACAAGTCTATCTGTCGAAC had a sensor-assay potency score (higher = more potent) of -1.67.
Take TCTCTTCTGACCTCTGACCTTC: the sensor-assay potency score (higher = more potent) is -0.43.
Sequence TTGGTGACGGCATTCTCCGGGA displayed a sensor-assay potency score (higher = more potent) of -0.46.
On the same count and under the same terms, the value for TATTCTGAAACTCATTCCCCTG was -1.12; that for TTGACTTTGGCTTTGTTCTGGA was 0.642; that for TTGCGAATGATCTTCTTGGTGA was 0.462.
As for TTGATGTTTCCATAGTGACTGG, the sensor-assay potency score (higher = more potent) is -0.739.
Still for that read-out and setting: the value for TATCTGTCGAACCACCTTGCGA was -1.29; that for TGCACCTGTCGCGTCATCCTGC was -1.06; that for TTCTCTTCATCAACATCCCTGG was -0.331.
Same read-out and setting: the value for TTAGTGACAAGCTCATCCGGGA was -0.401; that for TAGAATGATTTCTTTGTGCAGA was -0.0456.
Still for that read-out and setting: for TCTATCTGTCGAACCACCTTGC the value was 0.271; for TTCTAGAATGATTTCTTTGTGC, 0.132.
As to TGTGGTGTGAAATTGACGCTGG, the sensor-assay potency score (higher = more potent) worked out at 0.797.
On the same count and under the same terms, for TAGCTTCGGCACAAAATCCAGC the value was -0.878.
Consider TCACTGACTAACACGAAACTGG, for which the sensor-assay potency score (higher = more potent) was -0.214.
As to TCGTATTGCAACAGGAGCCGGA, the sensor-assay potency score (higher = more potent) is -0.769.
Still for that read-out and setting: for TTGTGCAGCATCTTGCAGGTAT the value was 0.193.
TCATCTGTCATGCAGTAGCAGC registered a sensor-assay potency score (higher = more potent) of -1.12.
On the same count and under the same terms, for TCGGTGACCGCGTCGATCGAGG the value was -1.26; for TTGGTCTTGGTTTCTATCTGGG, -0.274; for TTCATCTTCCGAGACATCCAGG, -0.548.

The target in a further assay is ANKRD22. Described as above. Conditions: shRNA.
ATTAAAGCCATCTTGAACGTTG came in with a sensor-assay potency score (higher = more potent) of -0.412.
The same measure, in the same setting: the value for TACAAGAGCCTCATTCTGCTTT was -0.0713; that for ATCTGTAGCATTAACTTCGACG was -1.27.
Same read-out and setting: for TTGACATTAGCATTTCTTCTTA the value was -0.439; for TTATTGTGGGGTCTGCACGGGC, -0.753.

The values above are taken from the OligoGym collection.
Also: reference of the scale not given here.
